Reference: PubChem BioAssay (Tox21)
Inconclusive results are not listed. The source made the active and inactive calls. Calls come from the whole dose curve.

How the values were obtained:
[1] = biological target: Acetylcholinesterase (Homo sapiens) (UniProt P22303); assay: Acetylcholinesterase (AChE) small molecule antagonists: colormetric cell-based qHTS assay (AID 1347395); note: nearly all actives have a fitted effect of over 30% in size
In short: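 Colorimetric readout: DTNB quantifies thiocholine from acetylthiocholine hydrolysed by endogenous AChE of SH-SY5Y cells (2,000/well, plated overnight). Compound pretreatment 30 min, substrate incubation 90 min, both 37 C.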

[2] = biological target: Acetylcholinesterase (Homo sapiens) (UniProt P22303); assay: Acetylcholinesterase (AChE) small molecule antagonists: enzyme-based qHTS assay (AID 1347397); settings: Potency: AChE enzyme activity inhibition; outcome: AChE enzyme activity inhibition; note: nearly all actives have a fitted effect of over 55% in size
In short: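 First, recombinant human AChE (50 mU/mL as dispensed) received test compound or DMSO. Second, plates stood 30 min at room temperature. Third, DTNB and acetylthiocholine were added, followed by 10 min at room temperature and colorimetric detection.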

[3] = biological target: Acetylcholinesterase (Homo sapiens) (UniProt P22303); assay: Acetylcholinesterase (AChE) small molecule antagonists: fluorescence cell-based qHTS assay (AID 1347398); settings: Potency: AChE activity; outcome: AChE activity; note: nearly all actives have a fitted effect of over 50% in size
In short: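 Homogeneous quantitative HTS format. SH-SY5Y cells seeded at 2,000 per well settle overnight at 37 C. Compound pretreatment runs 30 min (37 C, 5% CO2); substrate/probe mix then reacts 40 min at RT before reading 490/520 nm.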

[4] = biological target: Acetylcholinesterase (Homo sapiens) (UniProt P22303); assay: Acetylcholinesterase (AChE) small molecule antagonists: enzyme-based qHTS assay with human liver microsomes (AID 1347399); settings: Potency: qHTS inhibition; outcome: qHTS inhibition; note: nearly all actives have a fitted effect of over 60% in size
In short: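 Recombinant human AChE (50 mU/mL in the enzyme mix) and human liver microsomes (0.25 mg/mL final) were preincubated with compound and NADPH (0.25 mg/mL final) for 30 min at 37 C. Acetylthiocholine/DTNB was then added; thiocholine was read colorimetrically after 10 min at room temperature.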
% is set by controls: 0 for no effect and ±100 for the full control effect.

Chain of Acetylcholinesterase (Homo sapiens) (P22303 whole entry, looked up): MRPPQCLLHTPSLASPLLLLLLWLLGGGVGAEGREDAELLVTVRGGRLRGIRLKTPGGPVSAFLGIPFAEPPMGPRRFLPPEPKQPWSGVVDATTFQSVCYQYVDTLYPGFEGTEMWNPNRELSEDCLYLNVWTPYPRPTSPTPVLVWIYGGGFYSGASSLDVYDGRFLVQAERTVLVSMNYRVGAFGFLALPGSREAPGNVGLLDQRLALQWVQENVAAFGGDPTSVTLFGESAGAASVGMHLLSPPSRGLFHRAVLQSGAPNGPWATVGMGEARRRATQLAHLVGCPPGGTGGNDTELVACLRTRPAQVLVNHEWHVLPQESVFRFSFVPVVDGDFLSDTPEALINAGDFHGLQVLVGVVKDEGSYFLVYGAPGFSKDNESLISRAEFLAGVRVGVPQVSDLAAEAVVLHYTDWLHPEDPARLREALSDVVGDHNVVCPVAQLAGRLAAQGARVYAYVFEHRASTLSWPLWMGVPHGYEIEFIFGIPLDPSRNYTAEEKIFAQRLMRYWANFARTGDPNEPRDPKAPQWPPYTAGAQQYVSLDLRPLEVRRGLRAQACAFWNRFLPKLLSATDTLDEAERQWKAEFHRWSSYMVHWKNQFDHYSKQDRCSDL

CCCCC(CC)C(=O)OC(C)C (stereo not drawn)
inactive: Potency [1] | Potency [2] | Potency [3] | Potency [4]

NC(=O)NS(=O)(=O)c1ccc(Cl)cc1
inactive: Potency [1] | Potency [2] | Potency [3] | Potency [4]

CCCCCCCCCCCl
inactive: Potency [1] | Potency [2] | Potency [3] | Potency [4]

C=C(C)CCO
inactive: Potency [1] | Potency [2] | Potency [3] | Potency [4]

COc1ccc2sc(C(=O)Nc3nnn[nH]3)c(OC(C)C)c2c1
inactive: Potency [1] | Potency [2] | Potency [3] | Potency [4]

C[C@@H](O)[C@H](N)C(=O)O
inactive: activity, negative = inhibition [1] 2.29% [at 23.6 µM] | activity change, negative = inhibition [2] 0.985% [at 23.6 µM] | activity change, negative = inhibition [3] 4.69% [at 23.8 µM] | activity change, negative = inhibition [4] -2.85% [at 23.6 µM]

CC(C)=CCC/C(C)=C\C#N
inactive: Potency [1] | Potency [2] | Potency [3] | Potency [4]

CCCCCCCC/C=C\CCCCCCCC(=O)OCCO
inactive: Potency [1] | Potency [2] | Potency [3] | Potency [4]

O=S(=O)(O)c1ccccc1/C=C/c1ccc(-c2ccc(/C=C/c3ccccc3S(=O)(=O)O)cc2)cc1
inactive: Potency [1] | Potency [2] | Potency [3] | Potency [4]

C=CC(=O)OCCn1c(=O)n(CCOC(=O)C=C)c(=O)n(CCOC(=O)C=C)c1=O
inactive: Potency [1] | Potency [2] | Potency [3] | Potency [4]

C=CC(=O)O[C@H]1C[C@@H]2CC[C@@]1(C)C2(C)C
inactive: Potency [1] | Potency [2] | Potency [3] | Potency [4]

C/C=C/C(=O)C1=C(C)C=CCC1(C)C
inactive: Potency [1] | Potency [2] | Potency [3] | Potency [4]

CCC(=O)CC
inactive: Potency [1] | Potency [2] | Potency [3] | Potency [4]

Cc1cc(C)c(NC(=O)CN(CC(=O)O)CC(=O)O)c(C)c1Br
inactive: Potency [1] | Potency [2] | Potency [3] | Potency [4]

CC(C)CCCC(C)(C)O
inactive: Potency [1] | Potency [2] | Potency [3] | Potency [4]

CCCCC(CC)CNC(=O)CC(C)OC(=O)CCC(=O)O (stereo not drawn)
inactive: Potency [1] | Potency [2] | Potency [3] | Potency [4]

CCCCCCCCC(C)=O
inactive: Potency [1] | Potency [2] | Potency [3] | Potency [4]

CC1COc2ccccc2N1 (stereo not drawn)
inactive: Potency [1] | Potency [2] | Potency [3] | Potency [4]

CCCCC(=O)O[C@]1(C(=O)CO)[C@H](C)C[C@H]2[C@@H]3CCC4=CC(=O)C=C[C@]4(C)[C@@]3(F)[C@@H](O)C[C@@]21C
inactive: Potency [1] | Potency [2] | Potency [3] | Potency [4]

C=C(C)CCCC(C)CCO (stereo not drawn)
inactive: Potency [1] | Potency [2] | Potency [3] | Potency [4]

CC(C)COC(=O)COc1cc(Cl)c(Cl)cc1Cl
inactive: Potency [1] | Potency [2] | Potency [3] | Potency [4]

Cc1occc(=O)c1OC(=O)C(C)C
inactive: Potency [1] | Potency [2] | Potency [3] | Potency [4]

CO[Si](C)(OC)c1ccccc1
inactive: Potency [1] | Potency [2] | Potency [3] | Potency [4]

O=P(O)(O)OCC(O)CO (stereo not drawn)
inactive: Potency [1] | Potency [2] | Potency [3] | Potency [4]

CC1(C)S[C@@H]2[C@H](N=CN3CCCCCC3)C(=O)N2[C@H]1C(=O)O
inactive: Potency [1] | Potency [2] | Potency [3] | Potency [4]

CCC(C)CCCC(C)(C)O (stereo not drawn)
inactive: Potency [1] | Potency [2] | Potency [3] | Potency [4]

CCC(C)N(C)C(=O)c1cc2ccccc2c(-c2ccccc2Cl)n1 (stereo not drawn)
inactive: Potency [1] | Potency [2] | Potency [3] | Potency [4]

CNC(=O)C(c1ccccc1)c1ccccc1
inactive: Potency [1] | Potency [2] | Potency [3] | Potency [4]

COc1ccc(/C=C/c2cc(OC)cc(=O)o2)cc1
inactive: Potency [1] | Potency [2] | Potency [3] | Potency [4]

Cc1c[nH]c(=S)[nH]c1=O
inactive: Potency [1] | Potency [2] | Potency [3] | Potency [4]

C[C@@H]1C[C@H]2[C@@H]3C[C@H](F)C4=CC(=O)C(Cl)=C[C@]4(C)[C@@]3(F)[C@@H](O)C[C@]2(C)[C@@]1(O)C(=O)CO
inactive: Potency [1] | Potency [2] | Potency [3] | Potency [4]

NC(=O)c1ccccc1[N+](=O)[O-]
inactive: Potency [1] | Potency [2] | Potency [3] | Potency [4]
